The structures appear in SMILES notation. Out of some 410,000 compounds screened, about 5,100 (1.2%) were called active. Not shown: some 8% with an inconclusive outcome. Many of the other results were omitted from the sample, so actives are more common in it than they were. A number with no mark means an inactive call. Calls follow the shape of the full dose curve; tested in HEK293T cells.
% is scaled to controls: 0 for no effect and ±100 for the full control effect; potency is read from the fitted curve at half-maximal effect.

A short description of this assay: High Throughput Screening for Foot and Mouth Disease Virus Antivirals. Also: nearly all actives have a fitted effect of over 45% in size. The note with it: FMDV antiviral cell-based qHTS; series mostly up to 57.9 µM; activity change, negative = inhibition: at the top concentration. (In general: In qHTS, concentration-response curves come from the screen itself.)
`CC(C)CCNC(=O)c1ccc2c(Cl)c3c(nc2c1)CCC3`: the “activity change, negative = inhibition” value was -24.9%.

As to `CC(=O)Nc1ccccc1-c1nc(CNC(=O)c2ccc(Cl)cc2)c(C)o1`, the “activity change, negative = inhibition” value is 32.2%.

For `COc1ccc(OCCCn2c(C)nc3cc(C)c(C)cc32)cc1`, the “activity change, negative = inhibition” value was -14.5%.

For `CCCc1nc(SCC(=O)N2CCCC2)c2c(=O)n(C)c(=O)n(C)c2n1`, the “activity change, negative = inhibition” value was -3.3%.

Take `COc1ccc(C(=O)NCc2ccc(Cl)cc2)cc1S(=O)(=O)N1CCCC1`: the “activity change, negative = inhibition” value was 12.2%.

Consider `COc1ccc(-c2ccc(Nc3ccc(S(=O)(=O)N4CCCC4)cc3)nn2)cc1OC`, for which the Potency was 14.1 µM (active).

For `O=c1c(NCc2cccs2)nccn1-c1ccccc1`, the “activity change, negative = inhibition” value was 49.2%.

As for `COc1ccc(Cl)cc1-n1c(CCC(=O)O)ccc1-c1ccc(C)cc1`, the “activity change, negative = inhibition” value is -13.1%.

As to `COc1ccc(CCNC(=O)c2nnc(CS(=O)(=O)c3ccccc3)o2)cc1OC`, the “activity change, negative = inhibition” value is -14.6%.

On to `O=C(COc1ccc(S(=O)(=O)N2CCCC2)cc1[N+](=O)[O-])N1CCCCC1`, for which the “activity change, negative = inhibition” value was -21.6%.

As to `O=C(Nc1c(-c2ccc(F)cc2)nc2ccccn12)c1cccc(F)c1`, the “activity change, negative = inhibition” value was -6.72%.

On to `Cc1cc(=O)[nH]c(SCc2ccc(Cl)cc2)n1`, for which the “activity change, negative = inhibition” value was 2.53%.

In the case of `CC1CCN(S(=O)(=O)c2ccc3c(c2)n(C)c(=O)n3C)CC1`, the “activity change, negative = inhibition” value was -2.39%.

`COc1cccc(CN(C)CC(=O)NCc2ccccc2Cl)c1OC`: the “activity change, negative = inhibition” value was 15.7%.

With `COC1[C@H](OC(N)=O)C(O)[C@H](Oc2ccc3c(O)c(NC(=O)c4ccc(O)c(CC=C(C)C)c4)c(=O)oc3c2C)OC1(C)C` (stereo partly drawn), the “activity change, negative = inhibition” value is 23.6%.

For the compound `Cc1ccc2cc(CCNC(=O)c3c(-c4ccccc4Cl)noc3C)c(=O)[nH]c2c1`, the “activity change, negative = inhibition” value was -12.7%.

`Cc1cccc2nc(CSc3nc4[nH]ncc4c(=O)n3-c3cccc(Cl)c3)cc(=O)n12`: the Potency was 15.8 µM (active).

For `Cc1ccc(CN2CCC(CNC(=O)c3cnn(-c4ccc(C)cc4)c3C3CCN(C(=O)OC(C)(C)C)CC3)CC2)cc1`, the “activity change, negative = inhibition” value was -4.3%.

In the case of `CCc1c(C)sc(NC(=O)C2c3ccccc3Oc3ccccc32)c1C(=O)OC(C)C`, the “activity change, negative = inhibition” value is 0%.

Turning to `N#C/C=C/N1CCN(Cc2ccc3c(c2)OCO3)CC1`, the “activity change, negative = inhibition” value was -8.21%.

As for `Cc1ccc(SCC(=O)Nc2ccc3oc(-c4ccccc4F)nc3c2)cc1`, the “activity change, negative = inhibition” value is -0.835%.

Take `COc1ccc2[nH]cc(CCNCc3ccc(Br)cc3)c2c1`: the “activity change, negative = inhibition” value was -2.27%.

For the compound `CCC(=O)N1CCc2cc(CNS(=O)(=O)c3ccc(Br)s3)ccc21`, the “activity change, negative = inhibition” value is 3.48%.

In the case of `COCCNc1cc(-c2c(C)noc2C)ncn1`, the “activity change, negative = inhibition” value is -19.3%.

In the case of `COc1ccc(Nc2ncc(C(=O)Nc3cc(C)ccc3OC)c3ccccc23)cc1`, the “activity change, negative = inhibition” value is -23.6%.

For the compound `Cc1nn(Cc2ccc(F)cc2)c(C)c1NC(=O)c1noc2c1CCc1ccccc1-2`, the Potency was 31.6 µM (active).

`Cc1ccc2nc(COc3ccc(N(C)S(=O)(=O)c4ccccc4)cc3)cc(=O)n2c1`: the Potency is 31.6 µM (active).

On to `Cc1ccc(S(=O)(=O)N(C)CC(=O)NCCc2c[nH]c3ccccc23)cc1`, for which the Potency was 15.8 µM (active).

As for `Cc1nc(-c2ccccc2)cn2c1nc1ccccc12`, the “activity change, negative = inhibition” value was -9.62%.

As to `Cc1ccc(Cl)cc1NC(=O)CSc1nc2ccccc2nc1Cc1ccccc1`, the “activity change, negative = inhibition” value was 0.711%.

Take `COc1ccc(CN2CCOc3c(cc(-c4ncc(C(F)(F)F)cc4Cl)cc3OCC3CCCO3)C2)c(O)c1` (stereo not drawn): the “activity change, negative = inhibition” value is -12.2%.

On to `Fc1ccc2[nH]c3c(N4CCN(Cc5ccc6c(c5)OCO6)CC4)ncnc3c2c1`, for which the Potency is 6.31 µM (active).

`COc1ccc(NC(C)=O)cc1NC(=O)CN1CCN(c2ccc(F)cc2)CC1`: the Potency result is “inactive”.

For `COc1ccccc1CNc1ncnc2ccc(-c3ccc4c(c3)OCO4)cc12`, the “activity change, negative = inhibition” value is -3.54%.

On to `CCCS(=O)(=O)c1ncc(Cl)c(C(=O)Nc2scc(-c3ccccc3)c2C(=O)OCC)n1`, for which the Potency was 25.1 µM (active).

Take `CCc1nc2cc(C(=O)NCC3CCS(=O)(=O)C3)cc(NC(=O)c3ccccc3OC)c2n1C` (stereo not drawn): the “activity change, negative = inhibition” value was -9.72%.

Consider `COc1ccc2c(CN3CCN(S(=O)(=O)c4cccs4)CC3)cc(=O)oc2c1`, for which the Potency is 39.8 µM (active).

Take `C/C=C(\C)C(=O)OC1C(OC(=O)C2(C)OC2C)c2cc3ccc(=O)oc3cc2OC1(C)C` (stereo not drawn): the “activity change, negative = inhibition” value is 0%.

For `Cc1cccc(NC(=O)c2nc(S(=O)(=O)Cc3ccccc3)ncc2Cl)c1`, the Potency was 10 µM (active).

`O=C(Nc1ccc2nc(SCCOc3ccccc3Cl)sc2c1)c1ccco1`: the “activity change, negative = inhibition” value is -20.6%.

With `CCOC(=O)C1CCCN(C(=O)c2cncc(Br)c2)C1` (stereo not drawn), the “activity change, negative = inhibition” value is -6.75%.

Regarding `CCc1nn(CCCC(=O)NCc2ccccc2OC)c(=O)c2cc3occc3n12`, the “activity change, negative = inhibition” value is -17.4%.

For `Cc1onc(-c2c(F)cccc2Cl)c1C(=O)Nc1cccc(S(=O)(=O)N2CCCCC2)c1`, the “activity change, negative = inhibition” value was -23.2%.

With `Cc1ccc(CNC(=O)COC(=O)C2CCC2)cc1`, the Potency is 31.6 µM (active).

With `Cc1nc2cnc(N3CCNCC3)nc2n(CCc2ccccc2)c1=O`, the “activity change, negative = inhibition” value is -8.91%.

Consider `CCCN(C/C=C\I)[C@@H]1CCc2cccc(O)c2C1`, for which the “activity change, negative = inhibition” value was -10.2%.

For `C=CCNC(=S)N/N=C/c1ccc(C)s1`, the “activity change, negative = inhibition” value was 1.06%.

As for `CCCS(=O)(=O)N1CCC(C(=O)NCCc2ccc(OC)c(OC)c2)CC1`, the “activity change, negative = inhibition” value is -16.7%.

These data come from PubChem BioAssay AID1159524 (National Center for Advancing Translational Sciences (NCATS), 2015).
